Experimental findings from the supplement of paper PMC11417369 are described below.

± gives the standard deviation of the averaged measurements. Over roughly 25,000 sequences, “ln(normalized median fluorescence intensity)” has its median near 7.9; the highest 2% begin near 11. This is one part of a sample in which the highest values are shown more often than they occur.

The test deals with PfAP2-I AP2 domain 3 (GST-tagged). Put plainly: gcPBM binding intensity (ln(normalized median fluorescence intensity)); higher = stronger DNA binding. The essentials: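 For binding intensity, the highest Masliner-normalised natural-log median intensity across replicate spots of either probe orientation was taken. Protein bound to the array was stained with Alexa488 anti-GST antibody and scanned at 488 nm. The protein, GST-tagged P. falciparum DNA-binding domains from E. coli at about 25 μg on average, had been applied for 1 h to an Agilent 4 × 180k array of primer-extended double-stranded 36-bp intergenic genomic probes and negative controls.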
On to “GCTATTAATTTATAAGCACACAATATAAATATATAT [CACACA_site2251]”, for which the “gcPBM binding intensity (ln)” value is 8.46 ± 0.057.

For the sequence “ACATTTTTTTTTTTTTTTCTTTTTCTTTTTCTTTTT [CACACA_negctrl_site1295]”, the “gcPBM binding intensity (ln)” value turned out to be 7.72 ± 0.52.

For “TTCTATATATTATATGCATGTAAAACATATTAAAAT [TGCATGCA_site662]”, the “gcPBM binding intensity (ln)” value was determined as 7.93 ± 0.61.

As to “TGCATAATTAAAAATGGTACACTGTATTTATAATAT [XGTACX_site1575]”, the “gcPBM binding intensity (ln)” value worked out at 7.95 ± 0.61.

Turning to “AAGGCATGACTATCTGCACACATAAAAATAAGAAAT [CACACA_site8180]”, the “gcPBM binding intensity (ln)” value is 8.62 ± 0.39.

In the case of “TTTTTAATTCAAAAAATAATATATTATATTTCAAAT [CACACA_negctrl_site737]”, the “gcPBM binding intensity (ln)” value stood at 7.38 ± 0.48.

For the sequence “TACACCCATAGACACACACACACGCATAAAAAAAAA [CACACA_site8428]”, the “gcPBM binding intensity (ln)” value is 8.36 ± 0.34.

For TAGTGATATAATTATGTGCACTTAATACAGGTCGAT, the “gcPBM binding intensity (ln)” value was 10.9 ± 0.3.

Take “CTATTATCGGTTCCTACACACAAATATATATGTCTA [CACACA_site3579]”: the “gcPBM binding intensity (ln)” value worked out at 8.1 ± 0.57.

Regarding “CAGGTGCACTATATTACACACGCTTCTTTTTTTTTA [CACACA_site2069]”, the “gcPBM binding intensity (ln)” value is 11.7 ± 0.59.

As for “ATATAATATTAGTGCACACACAAAAATGTACTAAAC [CACACA_site632]”, the “gcPBM binding intensity (ln)” value amounted to 11.3 ± 0.54.

With “ATGCACTCATTGTGCACACGCATATTACGAAAAGAA [CACACA_site2638]”, the “gcPBM binding intensity (ln)” value stood at 10.6 ± 0.18.

Regarding “ATTATTATATAGTGTGCATGCAATATTAATAAAACC [TGCATGCA_site245]”, the “gcPBM binding intensity (ln)” value is 8.79 ± 0.52.

In the case of “ATTGTTCTATGATTTGTACACACTTTTTTTTAAAAT [CACACA_site2825]”, the “gcPBM binding intensity (ln)” value was determined as 8.43 ± 0.46.

Regarding “ATATATATATAATTATATAAAATATATCATATGTTA [XGTACX_negctrl_site47]”, the “gcPBM binding intensity (ln)” value turned out to be 8.76 ± 0.16.

On to “TTTTTTCTTAAAATTTGTACATAGTGCAATTTTTTT [XGTACX_site5509]”, for which the “gcPBM binding intensity (ln)” value amounted to 9.5 ± 0.69.

As to “AAAAATAAAAAAAAATTAAAATATATATATTTTGTT [TGCATGCA_negctrl_site102]”, the “gcPBM binding intensity (ln)” value is 7.49 ± 0.67.

In the case of TTTTTTTTTTTTTTGGTGCGTTTATATATAAATATA, the “gcPBM binding intensity (ln)” value stood at 10.4 ± 0.86.

In the case of “TTTTTTTTTTTTAATGCACACAGTGAACTTTTACTT [CACACA_site3567]”, the “gcPBM binding intensity (ln)” value stood at 11.3 ± 0.36.

As for “TTGTTCTATATATATGCATGCACGTATGTTAAATTA [TGCATGCA_site659]”, the “gcPBM binding intensity (ln)” value was 11.3 ± 0.23.

As to “ATATTTTACAAATGCACACATAATTTTTTTTTTTTT [CACACA_site2763]”, the “gcPBM binding intensity (ln)” value amounted to 9.33 ± 0.099.

For the sequence “TTATATGCATAAAAACGTACAAAAATGTATTCATGT [XGTACX_site2215]”, the “gcPBM binding intensity (ln)” value was 8.06 ± 0.52.

In the case of “TATAAAAAAAAAAAATATATATATATATAAATATAA [TGCATGCA_negctrl_site367]”, the “gcPBM binding intensity (ln)” value came out at 7.28 ± 0.37.

Take “GAACAAAATTTTATATGTACATAATATTTATATATA [XGTACX_site3667]”: the “gcPBM binding intensity (ln)” value was 8 ± 0.2.

For the sequence “TATGTATTAATGAGAACATGCAAAATAATAAACAAT [TGCATGCA_site362]”, the “gcPBM binding intensity (ln)” value worked out at 8.45 ± 0.59.

In the case of “TTTCTTTTTTTTTAATGTACTTTTTTTATAAAAGGT [XGTACX_site5688]”, the “gcPBM binding intensity (ln)” value was determined as 7.99 ± 0.23.

Turning to “ATATCGTGTGCATTAACACACATTTATTTGAATAAA [CACACA_site7162]”, the “gcPBM binding intensity (ln)” value was determined as 10.9 ± 0.5.

On to “TATTTGTATAAATAAAAATAATATATATCAAATAAC [CACACA_negctrl_site218]”, for which the “gcPBM binding intensity (ln)” value is 7.57 ± 0.55.

“AAATAATACATTCGTACTACACATATATATTAAATA [XGTACX_site7806]”: the “gcPBM binding intensity (ln)” value is 7.84 ± 0.41.

TATATGTATGTTTGTGTGCACACATAAATATTATAT: the “gcPBM binding intensity (ln)” value turned out to be 9.79 ± 0.042.

As for “ATTATATATATTTATGCACACAAAATATATTATATA [CACACA_site9244]”, the “gcPBM binding intensity (ln)” value was determined as 9.78 ± 0.3.

Take “ATATTTTGTTTTATAGTGCACATGGGCATATATTAA [GTGCAC_site9435]”: the “gcPBM binding intensity (ln)” value is 11 ± 0.32.

With “TTAATATTAATATATTGTACATATATGCACATATTT [XGTACX_site6569]”, the “gcPBM binding intensity (ln)” value was 9.1 ± 0.18.

On to “ATATCATTTTCCTGCACACATAAATTTATATAATAT [CACACA_site1048]”, for which the “gcPBM binding intensity (ln)” value is 9.45 ± 0.38.

Take “TAACTTAATATTAATGCACACAATTTATATATATAT [CACACA_site3903]”: the “gcPBM binding intensity (ln)” value was determined as 11.3 ± 0.38.

With “ATTGTCAAAACACGCACACACATATACATAATAACA [CACACA_site1742]”, the “gcPBM binding intensity (ln)” value is 8.2 ± 0.37.

Regarding “ATAATCAACATTAGGTGTACAAAATATGTATGTTTT [XGTACX_site6696]”, the “gcPBM binding intensity (ln)” value turned out to be 8 ± 0.59.

For “ACGTTACATACATATACACACACATATATATATATA [CACACA_site8203]”, the “gcPBM binding intensity (ln)” value was found to be 9.22 ± 0.39.

“ATATTTTCTTTTTAAAGTACATATTTGATTACAATA [XGTACX_site8414]”: the “gcPBM binding intensity (ln)” value came out at 7.66 ± 0.5.

With “TGGAAACAATGACACACACACAAAAAAAAAAAAAAA [CACACA_site7494]”, the “gcPBM binding intensity (ln)” value stood at 7.97 ± 0.56.

For the sequence “AATATAATATAATGCACACATAAAAAAAAAAAAATC [CACACA_site1303]”, the “gcPBM binding intensity (ln)” value was determined as 11 ± 0.64.

Turning to “TATTATAATATATTTGTGCACATAATATCTCCGCTA [GTGCAC_site9799]”, the “gcPBM binding intensity (ln)” value is 10.91 ± 0.049.

As to “CTTTGTAGTATATTAACACACAACTGTTTATAATAT [CACACA_site6038]”, the “gcPBM binding intensity (ln)” value amounted to 7.77 ± 0.54.

As for “AAATTTATTATATATACATGCAATCATAAATAATGT [TGCATGCA_site539]”, the “gcPBM binding intensity (ln)” value came out at 7.68 ± 0.48.

Consider “ATATTGAAATTAAAAAAATATATGAACAAATGATGA [CACACA_negctrl_site602]”, for which the “gcPBM binding intensity (ln)” value amounted to 7.69 ± 0.59.

As to “AACATTTCCTTTCTGTGTACATATAAACCCATCTAT [XGTACX_site2071]”, the “gcPBM binding intensity (ln)” value turned out to be 8.13 ± 0.64.

On to “AAAATTTAATATAATGCACACATAAAAAAAAAAAAA [CACACA_site7923]”, for which the “gcPBM binding intensity (ln)” value is 11 ± 0.93.

As for “CACAAAAATAAACACACACACATATATATATATATA [CACACA_site4704]”, the “gcPBM binding intensity (ln)” value is 9.39 ± 0.42.
